The source of these data is PubChem BioAssay.

Values without a mark were called inactive.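 The calls were made as follows: active = compounds whose cell count with miR-34 switched on is under 0.7 times the count with it off; inactive = the rest.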

The assay can be described thus: viability loss with induced miR-34 in A549 – imaging, A549 dox-inducible miR-34, nuclei and caspase counts, primary screen (AID 1347080). Also: test concentration not given here. The settings on record: A549 miR-34 inducible, Hoechst nuclei count, 48 h; hits give low values; cell number ratio, induced over uninduced.
Consider `CCCCCCCCCCCCCCCCCCCCCC(=O)NCCO`, for which the fold change was 1.03.
With `C[C@H](N)C(=O)CCCCCC(=O)O` the figure was 1.03.
With `CCCCCCCCCCCC(=O)NC[C@]1(C)CCC[C@]2(C)c3ccc(C(C)C)cc3CC[C@@H]12` the figure was 0.97; with `CCCCCCCC/C=C\CCCCCCCC(=O)OCC(O)COP(=O)(O)O` (configuration not stated), 1.12; with `C/C=C/C[C@@H](C)[C@@H](O)[C@H]1C(=O)N[C@@H](CC)C(=O)N(C)CC(=O)N(C)[C@@H](CC(C)C)C(=O)N[C@@H](C(C)C)C(=O)N(C)[C@@H](CC(C)C)C(=O)N[C@@H](C)C(=O)NC(C)C(=O)N(C)[C@@H](CC(C)C)C(=O)N(C)[C@@H](CC(C)C)C(=O)N(C)[C@@H](C(C)C)C(=O)N1C` (some centres not stated), 1.02.
Take `NCc1cccc2ccncc12`: the fold change is 0.913.
Take `CCCCC[C@](C)(O)/C=C/[C@H]1[C@H](O)CC(=O)[C@@H]1CCCCCCC(=O)O`: the fold change is 1.
Regarding `O=C(O)CCCCCCC1C(=O)N(Cc2ccccc2)C(=O)N1NCC(O)C1CCCCC1` (configuration not stated), the fold change is 0.813.
`O=C1O/C(=C/Br)CC[C@@H]1c1cccc2ccccc12`: the fold change was 0.956.
For `O=C(O)CCC/C=C\C[C@@H]1[C@@H](/C=C/[C@H](O)CCc2ccccc2)[C@H](O)C[C@@H]1O`, the fold change is 0.915.
As to `CCCCC/C=C\C/C=C\C/C=C\C/C=C\CCCC(=O)OCC`, the fold change is 0.807.
With `CCCCCCC(=O)SC[C@H](COP(=O)([O-])OCC[N+](C)(C)C)SC(=O)CCCCCC` the figure was 0.918; with `CC(C)OC(=O)CCC/C=C\C[C@@H]1[C@@H](/C=C/[C@@H](O)CCc2ccccc2)[C@H](O)C[C@@H]1O`, 0.961; with `CC[C@@H]1/C=C(\C)C[C@H](C)C[C@H](OC)[C@H]2O[C@@](O)(C(=O)C(=O)N3CCCC[C@H]3C(=O)O[C@H](/C(C)=C/[C@@H]3CC[C@@H](O)[C@H](OC)C3)[C@H](C)[C@@H](O)CC1=O)[C@H](C)C[C@@H]2OC`, 0.914.
With `CCCCC[C@@H](O)/C=C/[C@H]1[C@H](O)CC(=O)[C@@H]1C/C=C\CCCC(=O)O`, the fold change is 0.971.
With `CC(=O)OCOC(c1ccc2ccccc2c1)P(=O)(OCOC(C)=O)OCOC(C)=O` (configuration not stated) the figure was 1.11.
The same measure for `CCCCC[C@H](O)/C=C/[C@H]1[C@H](O)CC(=O)[C@@H]1CC(=O)CCCCC(=O)O`: 0.96; for `O=C(O)CCCCCC[C@@H]1[C@@H](CC[C@@H](O)CCc2cccc(C(F)(F)F)c2)[C@H](O)C[C@@H]1O`: 1.13.
For the compound `CCCCCCCCCCCCCCCCOC[C@H](COP(=O)([O-])OCC[N+](C)(C)C)OC(=O)CCC`, the fold change is 0.868.
Turning to `CCCCCCCCCCCCC/C=C/[C@@H](O)[C@H](CO)NC(=O)CCCCC`, the fold change is 0.988.
`CCCCC[C@H](O)/C=C/[C@@H]1[C@H](C/C=C\CCCC(=O)NCCO)[C@@H](O)C[C@H]1O`: the fold change is 1.11.
For `CCCCCCCCCCCCCCCCCCCCCCCCC(=O)OC`, the fold change is 1.06.
With `CC#CCC(C)[C@H](O)/C=C/[C@@H]1[C@H]2C/C(=C\CCCC(=O)O)C[C@H]2C[C@H]1O` (some centres not stated), the fold change is 0.896.
In the case of `CCCCC/C=C\C/C=C\C/C=C\CCCCCCC(=O)OC`, the fold change was 1.11.
For `CCCCCCCCCCCCCCCCSC[C@H](COP(=O)([O-])OCC[N+](C)(C)C)NC(=O)CCCCCCCCCCCCCCC`, the fold change is 1.04.
Regarding `O=C(O)CCCCCC[C@H]1C(=O)NC(=O)N1CCC(O)C1CCCCC1` (some centres not stated), the fold change was 1.09.
For the compound `CCCC[C@H](C)C[C@H](O)/C=C/[C@H]1[C@H](O)CC(=O)[C@@H]1CCCCC(CC(=O)O)OC` (some centres not stated), the fold change was 0.949.
Regarding `CC(C)CCC[C@@H](C)[C@H]1CC[C@H]2[C@@H]3CC(=O)[C@@]4(O)C[C@@H](O)CC[C@]4(C)[C@H]3CC[C@]12C`, the fold change is 0.89.
The same measure for `CC(C)CCCC(C)NC(C)C` (configuration not stated): 0.993.
Take `CCCCCCCC/C=C\CCCCCCCCCCCCCC(=O)N[C@@H](CO)[C@H](O)/C=C/CCCCCCCCCCCCC`: the fold change was 0.996.
The same measure for `CCCCC[C@@](C)(O)/C=C/[C@H]1[C@H](O)CC(=O)[C@@H]1C/C=C\CCCC(=O)O`: 1.04; for `CC(C)OC(=O)CCC/C=C\C[C@@H]1[C@@H](/C=C/C(F)(F)COc2ccccc2)[C@H](O)C[C@@H]1O`: 1.05.
